# Reference: the supplement of paper PMC6555819
# Test system: VDR:RXRa (NR concentration 270 nM, RXRa partner concentration 90 nM)
# Assay: PBM binding z-score (relative to random genomic background probes); higher = stronger binding; sequences stand for … in GC…GCGATTGACAGCGTAGAATGAAGG
# Description: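 Protein-binding microarray (Agilent 4x180K custom design, double-stranded 60-nt probes: 5' GC cap, 34-nt variable region, 24-nt constant primer region; full probe sequence given). Purified or IVT nuclear receptor:RXRα heterodimers (3:1 NR:RXRα, mostly 270:90 nM) or homodimers were incubated for 1 h in PBS with 2% milk and no ligand, then detected with Alexa488 antibodies. Fluorescence from o1-orientation probes (~5 replicates averaged) was converted to z-scores against 500 random hg19 background probes. Variable regions are seed direct-repeat (DR0–DR5) sites, all their single-nucleotide variants and half-site ablations.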
row,Sequence,PBM binding z-score
1,TAGCCTAGGTCATGGGCCGGTATACCACGCGAAC,2.18
2,ACTATTAGTTGTGACGAGGGCAACCGATAGGTTG,0.506
3,TCATATAGGTAAACAGGTGGAAGTCCGTAAGTTA,0.7
4,TCATATTGGTAAACAGGTGAAAGTCCGTAAGTTA,1.08
5,CGTCAAAGTTCAACAAAGGTAACGTAAAGCACGC,4.46
6,GCTTGTAGATCAAGGTTGAGAAAGACTAAGCTAA,-0.388
7,CCTACTGGGCCACGAAAGGTCATTTATTCAGTGA,4.27
8,CGTCCAAGGTCATAGGAGGTCGGTGAAGACAGAT,5.71
9,AGAATGAGGTTAAGATCAGGGACACAGAATACAT,1.93
10,TGAATAAGGTTAAAGATCAGGGAACGTGGCGTCG,1.37
11,TCTATTAGTTGATTAGGGGAACCGAAACAGCGGA,0.739
12,GGAACGAGGGCAATTTGATAGCAGAGTTTGATGG,0.368
13,TCGGCTAGGTCAACGATGGTCAGCTAATCTGCTA,1.73
14,AGAAAGAGGTTACCAAAGATCAGGGAAACGCTTG,1.3
15,TAGCCTAGGTCATTCAGGGGCCAATATAGAAAGC,3.77
16,ATCTCTAGGTAAGACTCGGTTCAGTGAAGAACGC,1.05
17,TCTTGTTGATCAACAGGAGGTTAAGAAAGATCGA,0.368
18,CCTCACGGGTCAAGGTTATAGCACGGGTGGTACG,3.18
19,GCGACTGGGGCAAAGCAAGTTACCATAAGGTTGG,-0.206
20,GCTGCTAAGTCAACTGATGGTCAGCTAAAGCTCG,-0.619

row,Sequence,PBM binding z-score
1,TCTTGTAGATAAATAGAGGTTAAGAAAGTGCGCT,1.87
2,CGCCAAAGTTCAAGGTAACGTAACAGAAAGCAGC,3.76
3,GATACAGGGTCAGCTAGAGGCCAGAGTTTGGAAA,3.36
4,CCTCGGTGGACAACAGGAGGTCAGAGCTGCCAGA,1.07
5,AGTCAAAGTTCATCTAGGTACCGTAAGATATGCT,4.98
6,ACTTACGGGTCAACGAGGTTATAGTACGCGTATA,7.78
7,AGAATGAGGTTATACGTTGATCAGGGAAGAAAGT,1.39
8,CTCGAAAGGTCGGTTGAGGTAAGTATACGGATAA,1.57
9,TCATATAGGTAAAAAGGTGAAAGTCCGTAAGTTA,1.61
10,CAAACTAGGTCAAAGGACAAAGTCGAGCCAACCA,1.96
11,TCGAGTGGGTTACCAATGGGGCATTCAGCTTTCT,0.0141
12,CCTGGGAGGACAGAAGGTCAGAGCTGTCCGCTTT,1.04
13,CCGACTGGGGAAAAGGTTACCATACTCAGTACGA,0.397
14,TCTTGTGGATCAATAGAGGTTAAGAAAGTGCGCT,1.73
15,GTACCTAGGTGAATAGGTCGTTGATGAGTAGGCG,0.549
16,TAGCCTAGGTCATGGGCCCGTATACCACGCGAAC,2.07
17,TGAATGAGGGTAAAGATCAGGGAACGTGGCGTCG,-0.0441
18,CCAGCTAGGTCATGGTCAGCTAATCTACAGTATG,1.6
19,TTACCAAAGTGAGCTGAGGTCGTTGATCCAACTC,1.84
20,ATCTCTAGGTAACAAGTTCAGGGAAAGAGAGGAC,2.25
